# Reference: the supplement of paper PMC13380429
# Assays:
# [1] = test system: Vero E6 infected with SARS-CoV-2; experiment: morphology score (similarity to uninfected cells); higher = more like uninfected cells; conditions: 24 h
# [2] = test system: Vero E6 infected with SARS-CoV-2; experiment: SARS-CoV-2 infection rate relative to infected DMSO; higher = more infection, active = 60 or less; conditions: 24 h
SMILES,morphology score [1],SARS-CoV-2 infection rate [2]
CNC(=N)NCCC[C@H](N)C(=O)O [targinine] (10 µM),0.0428,106% (inactive)
CCN(Cc1ccc(Cl)nc1)/C(=C/[N+](=O)[O-])NC [nitenpyram] (10 µM),0.0591,101% (inactive)
O=[N+]([O-])c1cc2nc(O)c(O)nc2cc1[N+](=O)[O-] (10 µM),0.165,100% (inactive)
OCCN1CCN(CC/C=C2/c3ccccc3Sc3ccc(Cl)cc32)CC1 [zuclopenthixol] (0.833333 µM),0.0109,110% (inactive)
CC(=O)[C@]1(N)Cc2c(O)c3c(c(O)c2[C@@H](O[C@H]2C[C@H](O)[C@H](O)CO2)C1)C(=O)c1ccccc1C3=O [amrubicin] (0.833333 µM),0.065,92.5% (inactive)
CCNC(=O)C[C@@H]1N=C(c2ccc(Cl)cc2)c2cc(OC)ccc2-n2c(C)nnc21 (10 µM),-0.0652,106% (inactive)
Nc1nc(N)nc(NC2CC2)n1 [cyromazine] (10 µM),0.128,86.5% (inactive)
Cc1csc(S(=O)(=O)N(CC(C)C)c2cc3c(cc2OCc2ccc(C(=O)O)cc2)CCC3)n1 (10 µM),-0.0439,107% (inactive)
O=C(NCCCCN1CCN(c2cccc(Cl)c2Cl)CC1)c1ccc2c(c1)Cc1ccccc1-2 (10 µM),-0.00329,105% (inactive)
CN(C)NC(=O)CCC(=O)O [daminozide] (10 µM),0.0765,95% (inactive)
CC1CC(OC(=O)C(O)c2ccccc2)CC(C)(C)N1C (configuration not stated) [eucatropine] (10 µM),-0.104,115% (inactive)
CC(C)NC[C@@H](O)c1ccc(O)c(O)c1 (racemic) [isoprenaline] (0.833333 µM),0.241,100% (inactive)
O=C(O)c1ccc(-c2ccc3cc(O)c(C45CC6CC(CC(C6)C4)C5)cc3c2)cc1 (10 µM),-0.0522,106% (inactive)
Nc1ncn([C@@H]2O[C@H](CO)[C@@H](O)[C@H]2O)c(=O)n1 [azacitidine] (0.833333 µM),-0.0243,100% (inactive)
Cc1ccccc1N(C)C(=O)c1ccc([S+]([O-])c2nccs2)c([N+](=O)[O-])c1 (configuration not stated) (0.833333 µM),-0.0736,81% (inactive)
C[C@@H](O)[C@H]1C(=O)N2C(C(=O)O)=C(S[C@@H]3CN[C@H](C(=O)N(C)C)C3)[C@H](C)[C@H]12 [meropenem] (10 µM),0.0366,104% (inactive)
C/C(=N\NC(=S)N1CCC1)c1ccccn1 (0.833333 µM),0.0268,114% (inactive)
COc1ccc2[nH]c([S@@+]([O-])Cc3ncc(C)c(OC)c3C)nc2c1 [esomeprazole] (10 µM),-0.181,110% (inactive)
"c1ccc([C@H]2CNCc3ccccc32)cc1 [4-phenyl-1,2,3,4-tetrahydroisoquinoline] (10 µM)",-0.263,114% (inactive)
Cc1cc(Cn2nnc3c(-c4ccco4)nc(N)nc32)ccc1N [vipadenant] (10 µM),0.0562,110% (inactive)
C[C@H]1CCC/C=C/[C@@H]2C[C@H](O)C[C@H]2[C@H](O)/C=C/C(=O)O1 [brefeldin-A] (0.833333 µM),0.0397,107% (inactive)

SMILES,morphology score [1],SARS-CoV-2 infection rate [2]
COc1ccc(CNCc2cccc3ccccc23)cc1 (10 µM),0.0641,105% (inactive)
O=C1CCC[C@@H]2[C@H]3C[C@@H](CN12)[C@@H]1CCCCN1C3 [lupanine] (10 µM),-0.065,102% (inactive)
CN(C)C(=O)Oc1cc(OC(=O)N(C)C)cc(C(O)CNC(C)(C)C)c1 (configuration not stated) [bambuterol] (10 µM),-0.145,114% (inactive)
O=c1[nH]c(=O)c2ccccc2o1 [carsalam] (10 µM),0.265,85% (inactive)
CCCCCCOc1ccccc1C(N)=O [exalamide] (10 µM),0.105,108% (inactive)
COc1cc(C[C@H]2C(=O)OC[C@@H]2Cc2ccc(OC)c(OC)c2)ccc1O [arctigenin] (10 µM),0.0564,108% (inactive)
O=C1C[C@@H](c2ccc(O)cc2)Oc2cc(O)cc(O)c21 [naringenin] (10 µM),0.0218,98.5% (inactive)
CC(=O)O[C@H]1CC[C@@]2(C)C(=CC[C@@H]3[C@@H]2CC[C@]2(C)C(=O)CC[C@@H]32)C1 [prasterone-acetate] (10 µM),-0.259,110% (inactive)
O=C(O)COc1ccc(/C=C2\SC(=O)NC2=O)cc1 (10 µM),0.0392,97% (inactive)
Oc1cc2c(cc1O)[C@H](Cc1cccc3ccccc13)NCC2 (10 µM),-0.102,119% (inactive)
NS(=O)(=O)c1cc(-c2nnn[nH]2)c(NCc2cccs2)cc1Cl [azosemide] (10 µM),0.286,98.5% (inactive)
O=C(CCCN1CCC2(CC1)C(=O)NCN2c1ccccc1)c1ccc(F)cc1 [spiperone] (10 µM),0.763,22% (active)
O=C(O)CCn1c2c(c3ccccc31)C[C@H](NS(=O)(=O)c1ccc(F)cc1)CC2 [ramatroban] (10 µM),-0.0055,102% (inactive)
CCn1c2ccccc2c2cc(CNC)ccc21 (10 µM),0.514,56% (active)
COC(=O)c1cnn(-c2ccc(F)cc2F)c1/C=N/NC(=S)NC(C)(C)C (10 µM),0.433,74% (inactive)
c1cnc(N2CCN(Cc3ccc4c(c3)OCO4)CC2)nc1 [piribedil] (10 µM),0.0979,98.5% (inactive)
Cc1cc2c(C(N)=O)cccc2n1-c1nc2c(c(NCc3ccccc3)n1)COCC2 (10 µM),-0.0618,116% (inactive)
CCCCn1ccc(N2CCC(c3ccccc3)CC2)c(Cl)c1=O (10 µM),-0.265,116% (inactive)
COc1ccc2[nH]c3c(-c4cccc5ccccc45)nccc3c2c1 (10 µM),-0.0282,111% (inactive)
Fc1cc(-c2cccc3ncc(-c4cnn(C5CCNCC5)c4)nc23)cc(F)c1CN1CCOCC1 (0.833333 µM),0.0457,116% (inactive)
O=C1NC(=O)/C(=C/c2ccc3c(c2)OC(F)(F)O3)S1 (10 µM),-0.0969,106% (inactive)

SMILES,morphology score [1],SARS-CoV-2 infection rate [2]
CC1Nc2ccc(Cl)cc2S(=O)(=O)N1 (configuration not stated) (10 µM),0.135,100% (inactive)
C[C@H]1O[C@@H](O[C@H]2CC[C@@]3(C)[C@H](CC[C@@H]4[C@@H]3C[C@@H](O)[C@]3(C)[C@@H](C5=CC(=O)OC5)CC[C@]43O)C2)C[C@H](O)[C@@H]1O[C@H]1C[C@H](O)[C@H](O[C@H]2C[C@H](O)[C@H](O[C@@H]3O[C@H](CO)[C@@H](O)[C@H](O)[C@H]3O)[C@@H](C)O2)[C@@H](C)O1 [deslanoside] (0.833333 µM),-0.123,114% (inactive)
O=C(Oc1cccc2cccnc12)c1ccccc1 [benzoxiquine] (10 µM),0.116,97% (inactive)
CCN[C@H]1CN(CCCOC)S(=O)(=O)c2sc(S(N)(=O)=O)cc21 [brinzolamide] (10 µM),0.267,69% (inactive)
N#Cc1ncccn1 [2-cyanopyrimidine] (10 µM),0.0613,108% (inactive)
OC1(c2ccc(Cl)c(C(F)(F)F)c2)CCN(CCCC(c2ccc(F)cc2)c2ccc(F)cc2)CC1 [penfluridol] (0.833333 µM),0.173,79% (inactive)
CC[C@H]1OC(=O)[C@H](C)C(=O)[C@H](C)[C@@H](O[C@@H]2O[C@H](C)C[C@H](N(C)C)[C@H]2O)[C@](C)(OC)C[C@@H](C)C(=O)[C@H](C)[C@H]2N(CCCCn3cnc(-c4cccnc4)c3)C(=O)O[C@]12C [telithromycin] (10 µM),0.0131,118% (inactive)
Cc1cc(C(C)(C)C)cc(C)c1CC1=NCCN1 [xylometazoline] (10 µM),-0.0246,106% (inactive)
C[C@]12CC[C@H]3[C@@H](CC[C@@]45O[C@@H]4C(O)=C(C#N)C[C@]35C)[C@@H]1CC[C@@H]2O [trilostane] (10 µM),-0.0579,104% (inactive)
COc1ccc(Br)cc1S(=O)(=O)NC(=O)/C=C/c1ccccc1Cc1ccc2ccccc2c1 (10 µM),0.19,79.5% (inactive)
CCN(CC)CCNC(=O)c1ccccc1I (10 µM),0.221,91% (inactive)
N#C[C@H](O[C@@H]1O[C@H](CO[C@@H]2O[C@H](CO)[C@@H](O)[C@H](O)[C@H]2O)[C@@H](O)[C@H](O)[C@H]1O)c1ccccc1 [amygdalin] (10 µM),0.155,106% (inactive)
CCC(=O)Nc1cccc(Oc2nc(Nc3ccc(N4CCN(C)CC4)cc3OC)ncc2Cl)c1 (10 µM),0.0191,114% (inactive)
C[N+](C)(C)CCCCCCCCCC[N+](C)(C)C [decamethonium] (10 µM),0.0864,108% (inactive)
CN1[C@@H]2CC[C@H]1C[C@@H](OC(c1ccc(F)cc1)c1ccc(F)cc1)C2 [3-alpha-bis-(4-fluorophenyl)-methoxytropane] (10 µM),0.266,73% (inactive)
N#CC(Cc1ccc(O)cc1)c1ccc(O)cc1 (configuration not stated) [diarylpropionitrile] (10 µM),0.138,99% (inactive)
N#Cc1cn([C@@H]2O[C@H](CO)[C@@H](O)[C@H]2O)c2ncnc(N)c12 [toyocamycin] (0.833333 µM),-0.0555,104% (inactive)
COc1ccc(C(=O)c2ccccc2)c(O)c1 [oxybenzone] (10 µM),0.131,102% (inactive)
O=C(O)CNC(=O)C(CS)Cc1ccccc1 (configuration not stated) [thiorphan] (10 µM),0.106,98.5% (inactive)
